Measurements published in PubChem BioAssay (NCI).
This is part of a sample that, as a whole, favours compounds with a hit. Of some 83,000 tested, about 20% had one in any assay.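 The test compound was applied at a single concentration to cells in 96-well plates for 48 hours, and percent growth was recorded.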 Values without a mark were called inactive. The source made the active and inactive calls. The calls were made as follows: active = growth percent below 10; inactive = the rest.

Assays:
Experiment in all cases: NCI-60 one-dose screen, 48 h (100 = growth as untreated, 0 = no growth, -100 = all killed)
Details in all cases: 10 µM unless noted
NCI-H23 lung = tested on: NCI-H23 lung
NCI-H226 lung = tested on: NCI-H226 lung
NCI-H322M lung = tested on: NCI-H322M lung
HOP-62 NSCLC = tested on: HOP-62 NSCLC
NCI-H460 lung = tested on: NCI-H460 lung
HOP-92 NSCLC = tested on: HOP-92 NSCLC
NCI-H522 lung = tested on: NCI-H522 lung
A549/ATCC NSCLC = tested on: A549/ATCC NSCLC
786-0 renal = tested on: 786-0 renal
COLO 205 colon = tested on: COLO 205 colon

Compound | growth (NCI-H23 lung) | growth (NCI-H226 lung) [%] | growth (NCI-H322M lung) [%] | growth (HOP-62 NSCLC) [%] | growth (NCI-H460 lung) | growth (HOP-92 NSCLC) [%] | growth (NCI-H522 lung) [%] | growth (A549/ATCC NSCLC) [%] | growth (786-0 renal) | growth (COLO 205 colon)
Nc1cc(C(=O)NC[C@H]2CN(c3ccc(N4CCC(C(=O)O)CC4)cc3)C(=O)O2)ccc1Cl | 95.1% | 100 | 107 | 99 | 103% | 98.4 | 92 | 98.5 | 101% | 104%
COC(=O)c1c(C)c2n(c1C)C(=O)C(c1ccccc1)=C2 | 68.9% | 61.8 | 94.5 | 72.7 | 89.5% | 65.8 | 61.9 | 39.6 | 94.3% | 79.3%
Cc1cc(=O)n(C(=O)Nc2ccccc2Cl)c2cc(O)ccc12 | 98.6% | 98.7 | 88.7 | 89.2 | 100% | 79.7 | 95.2 | 101 | 103% | 100%
Cc1ccc2c(n1)C(=O)C(Br)=C(CC(C)C)C2=O | 98.6% | 97.2 | 96.5 | 97.1 | 105% | 80.4 | 67.7 | 90.8 | 96.3% | 78.5%
CS(=O)(=O)c1ccc(-c2cnn3ccc(-c4cccc(S(=O)(=O)C5CC5)c4)nc23)cc1 | 56.8% | 60.5 | 57.9 | 48.7 | 43.7% | 41.9 | 31.5 | 45 | 61.3% | 64.3%
NNc1nc(-c2cccnc2)nc2c1sc(=S)n2-c1ccccc1 | 102% | 105 | 101 | 69.1 | 107% | 84.9 | 58.7 | 87.7 | 89.7% | 98.4%
c1cc2c(ccc3[nH]c(-c4ccc5[nH]ncc5c4)c4c(c32)CCCC4)n1 | 74.3% | 58.6 | 92.2 | 42.5 | 22.3% | 40 | 47.4 | 32.5 | 56% | 58%
COC(=O)c1c(C)nc(C)c2c1C(=O)C(Br)=C(NCc1ccccc1)C2=O | 5.25% (active) | 71 | 31.4 | 87.1 | 11.7% | 86.9 | 22 | 18.2 | 51.6% | -11.8% (active)
O=C(CSC(=S)n1cnnc1)NC(=O)c1ccccc1 | 102% | 100 | 103 | 106 | 112% | 101 | 92.4 | 114 | 104% | 119%
COc1cc(-c2csc(NC(=O)c3ccc(N4CCOCC4)c(C(F)(F)F)c3)n2)cc(OC)c1OC | 15.7% | 41.6 | 70.3 | 34.2 | 46.2% | 57.6 | 14.3 | 31.9 | 37% | 18.9%
C[C@@H](CO)[C@@H]1CCC=C2CC[C@]3(C)[C@H](CC[C@@H]4[C@@]5(C)CCCNC(C)(C)[C@@H]5CC[C@]43C)[C@H]21 | 67.9% | 94.6 | 78.3 | 91.1 | -67.1% (active) | 75.7 | 82.1 | 47 | 70% | -56.8% (active)
CC(=O)Oc1ccc(/C(=C(\C)c2ccc(Cl)cc2)c2ccc(OCCN3CCCCC3)cc2)cc1 | 46.9% | 70.7 | 84.7 | 52.8 | 20.2% | 49.4 | 21.2 | 31.7 | -35.5% (active) | -52.4% (active)
CCOC(=O)c1cc2c(n1C)-c1nc(NC(C)=O)sc1CCC2 | 76.1% | 69.1 | 76.2 | 74.6 | 95.5% | 48.4 | 60.9 | 64.8 | 84.6% | 96.4%
